This test has as its system HL-1. Description: protection of cardiomyocytes from stress damage, SAR follow-up, cell-based, panel, H9c2 and HL-1, ATP luminescence, set 2 (AID 651871).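 Note: cells exposed to stressor for 2 h before ATP readout; reference of the scale not given here.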 The settings on record: H9c2/HL-1 cardiomyocytes, 2-deoxyglucose stress, with 2-deoxyglucose, run 2, at 19.8 µM (top of the series).

`COc1ccc2c(c1OC)C(=O)N1c3ccccc3C(=O)N(Cc3cccc(Cl)c3Cl)C21` (stereo unspecified) came in with an activity (protection/inhibition) of 23.7%.

(Values after PubChem BioAssay AID651871 (Sanford-Burnham Center for Chemical Genomics, 2012).)
